PubChem BioAssay (NCATS)
Results filed as inconclusive are left out. Active and inactive are the calls of the source. Calls follow the shape of the dose curve; as a rule, active = well fitted curve in the direction sought with a large enough effect; inconclusive = small, poorly fitted or top-dose-only effect, or another doubt; inactive = no such curve, though single readings can be large; an effect the other way counts as inactive or inconclusive.

What was measured:
[1] = system: Zika virus NS2B-NS3 protease (linked construct); test: Primary screen NINDS Rhodamine qHTS for Zika virus inhibitors (AID 1347160); conditions: outcome: dose series up to 57.1 µM unless noted; also: nearly all actives have a fitted effect of over 55% in size
Outline: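 Kinetic fluorescence (Ex 480 nm, Em 540 nm) over 15 min with 1.5 microM Rhodamine110 peptide and 25 nM linked protease.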

[2] = target: Lysine-specific demethylase 5B (Homo sapiens) (UniProt Q9UGL1); test: Optimization screen for KDM5B Histone Demethylases FDH coupled qHTS against the LOPAC library (AID 1347166)
Chain of Lysine-specific demethylase 5B (Homo sapiens) (Q9UGL1 whole entry, looked up): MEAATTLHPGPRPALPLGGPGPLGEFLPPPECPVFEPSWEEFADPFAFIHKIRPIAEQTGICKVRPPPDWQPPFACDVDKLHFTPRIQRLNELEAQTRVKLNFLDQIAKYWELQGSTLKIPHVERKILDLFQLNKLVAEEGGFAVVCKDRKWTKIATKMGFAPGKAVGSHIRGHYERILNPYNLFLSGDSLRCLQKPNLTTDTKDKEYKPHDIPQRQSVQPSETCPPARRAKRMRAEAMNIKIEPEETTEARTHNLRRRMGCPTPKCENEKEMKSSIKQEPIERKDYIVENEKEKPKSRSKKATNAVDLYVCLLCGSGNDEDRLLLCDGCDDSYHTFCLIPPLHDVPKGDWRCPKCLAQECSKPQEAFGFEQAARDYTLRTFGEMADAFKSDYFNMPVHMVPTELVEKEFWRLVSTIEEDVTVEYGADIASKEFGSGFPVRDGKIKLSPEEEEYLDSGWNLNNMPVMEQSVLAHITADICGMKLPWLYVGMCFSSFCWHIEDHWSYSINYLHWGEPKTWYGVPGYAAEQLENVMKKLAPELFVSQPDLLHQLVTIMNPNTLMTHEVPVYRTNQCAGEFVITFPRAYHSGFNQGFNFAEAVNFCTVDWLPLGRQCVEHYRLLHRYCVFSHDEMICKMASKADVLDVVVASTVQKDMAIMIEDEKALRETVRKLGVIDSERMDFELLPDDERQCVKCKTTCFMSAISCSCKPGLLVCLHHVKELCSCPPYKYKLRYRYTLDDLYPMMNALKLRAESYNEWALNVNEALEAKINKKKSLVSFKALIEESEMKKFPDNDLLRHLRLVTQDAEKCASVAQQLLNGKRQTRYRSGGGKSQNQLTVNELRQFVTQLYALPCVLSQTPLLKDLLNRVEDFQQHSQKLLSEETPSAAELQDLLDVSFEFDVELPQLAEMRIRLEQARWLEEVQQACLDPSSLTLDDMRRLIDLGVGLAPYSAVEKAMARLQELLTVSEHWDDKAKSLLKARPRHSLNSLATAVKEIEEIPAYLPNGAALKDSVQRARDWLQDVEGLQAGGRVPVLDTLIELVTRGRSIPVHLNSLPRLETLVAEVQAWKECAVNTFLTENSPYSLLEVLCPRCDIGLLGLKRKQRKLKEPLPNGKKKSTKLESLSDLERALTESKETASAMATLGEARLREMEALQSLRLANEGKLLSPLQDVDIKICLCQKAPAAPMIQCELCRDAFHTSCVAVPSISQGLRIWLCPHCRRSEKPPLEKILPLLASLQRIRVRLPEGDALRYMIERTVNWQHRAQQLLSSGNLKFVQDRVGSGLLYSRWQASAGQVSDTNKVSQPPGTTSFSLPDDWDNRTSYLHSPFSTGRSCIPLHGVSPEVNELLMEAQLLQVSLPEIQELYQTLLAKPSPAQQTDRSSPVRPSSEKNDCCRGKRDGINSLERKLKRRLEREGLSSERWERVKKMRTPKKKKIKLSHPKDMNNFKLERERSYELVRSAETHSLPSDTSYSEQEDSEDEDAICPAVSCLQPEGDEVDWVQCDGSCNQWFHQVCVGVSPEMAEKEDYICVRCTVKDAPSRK
Outline: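 KDM5BDeltaAP (200nM final) preincubated 10 min with compound, then 12.5uM H3K4Me3, 25uM a-ketoglutarate, ascorbate, Fe(II), NAD+ and FDH added; 50mM HEPES pH 7.5, 0.01% Tween-20. NADH fluorescence (340/450 nm) change over 30 min, room temperature.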

[3] = qHTS for inhibitors of adenylyl cyclases using a fission yeast platform: a pilot screen against the NCATS LOPAC library (AID 1347410)
Outline: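 Fission yeast qHTS: CHP2027 cells (AC9-GNAS-PDE4D2, fbp1-GFP), 5x10^6 cells/mL working density, EMM + His/Lys/Ura; LOPAC at up to 57 µM final; 18 h dark, 30C; GFP by laser cytometry. DPI positive control, DMSO vehicle.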

[4] = target: Single-stranded DNA cytosine deaminase (Homo sapiens) (UniProt Q9GZX7); test: Validation qHTS assay for inhibitors of Activation Induced Cytidine Deaminase (AID): AID signal (AID 1347429)
Chain of Single-stranded DNA cytosine deaminase (Homo sapiens) (Q9GZX7 whole entry, looked up): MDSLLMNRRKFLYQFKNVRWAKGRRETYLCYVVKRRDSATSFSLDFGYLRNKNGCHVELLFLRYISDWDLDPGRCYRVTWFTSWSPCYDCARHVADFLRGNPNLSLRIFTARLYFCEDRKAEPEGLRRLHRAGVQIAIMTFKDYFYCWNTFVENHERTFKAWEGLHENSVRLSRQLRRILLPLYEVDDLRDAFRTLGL
Outline: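 AID and UDG were combined and compounds added at final up to 114 uM, then DJC20/DJC23 FRET substrate was added for 4 hr at room temperature. NaOH was then added for 30 min before fluorescence was read at 540/590 nm.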

[5] = Primary qHTS for inhibitors of La Crosse Virus (LACV) - induced cell death in SH-SY5Y cells (AID 1508616);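 also: top concentration of the series differs between compounds; higher means more rescue of cells from virus-induced death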
Outline: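 Luminescent ATP readout (ATPLite 1step, 5 min room temperature) measured rescue from LACV-induced death after 6 days of infection at 0.01 MOI; normalized to infected DMSO wells and uninfected DMSO wells.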

[6] = target: Calcium and integrin-binding protein 1 (Homo sapiens) (UniProt Q99828); test: Primary qHTS for Identification of Calcium Integrin Binding Protein 1 (CIB1) Competitor (AID 1508620);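 also: GST tagged CIB1 binding a fluorescein labelled alphaIIb integrin peptide tracer; top concentration of the series differs between compounds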
Chain of Calcium and integrin-binding protein 1 (Homo sapiens) (Q99828 whole entry, looked up): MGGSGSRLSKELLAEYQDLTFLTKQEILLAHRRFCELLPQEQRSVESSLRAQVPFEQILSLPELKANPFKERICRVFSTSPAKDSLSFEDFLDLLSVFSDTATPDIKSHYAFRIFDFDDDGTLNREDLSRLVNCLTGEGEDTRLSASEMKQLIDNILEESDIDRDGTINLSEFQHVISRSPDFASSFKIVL
Outline: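 CIB1-GST (1 uM final) and compound incubated 15 min at room temperature before adding FITC-alphaIIb peptide tracer (100 nM final). Competition for binding read by fluorescence polarization (ex 480, em 540) after another 15 min at room temperature.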

[7] = Counterscreen qHTS for small molecule stabilizers of the endoplasmic reticulum resident proteome: GLuc-NoTag assay (AID 1508627);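 also: SH-SY5Y cells given compound then 100 nM thapsigargin to empty ER calcium; series mostly up to about 76 µM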
Outline: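 Luminescence of Gaussia luciferase secreted into the medium (coelenterazine, 0.07x final, unlysed cells) was the read-out. Human SH-SY5Y neuroblastoma cells constitutively secreting untagged GLuc received compound for 19 h, then 100 nM thapsigargin for 4 h.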

[8] = qHTS to identify inhibitors of the type 1 interferon - major histocompatibility complex class I in skeletal muscle: primary screen against the NCATS Pharmaceutical Collection (AID 1347407);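 also: luminescence of HiBiT knocked into endogenous HLA-B as interferon-induced MHC class I level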
Outline: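 Luminescence from HiBiT-tagged endogenous HLA-B*08:01 served as the read-out of IFN-beta-induced MHC class I in CRISPR-engineered C25cl48 myoblasts. Cells received 4 ng/ml IFN-beta plus compound (high final 46 uM, […]) for 24 h.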

[9] = target: Protein phosphatase 1D (Homo sapiens) (UniProt O15297); test: RapidFire Mass Spectrometry qHTS Assay for Modulators of WT P53-Induced Phosphatase 1 (WIP1) (AID 1347424);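 also: amount of dephosphorylated VEPPL-S-QETFS peptide product formed by WIP1; series mostly up to about 63 µM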
Chain of Protein phosphatase 1D (Homo sapiens) (O15297 whole entry, looked up): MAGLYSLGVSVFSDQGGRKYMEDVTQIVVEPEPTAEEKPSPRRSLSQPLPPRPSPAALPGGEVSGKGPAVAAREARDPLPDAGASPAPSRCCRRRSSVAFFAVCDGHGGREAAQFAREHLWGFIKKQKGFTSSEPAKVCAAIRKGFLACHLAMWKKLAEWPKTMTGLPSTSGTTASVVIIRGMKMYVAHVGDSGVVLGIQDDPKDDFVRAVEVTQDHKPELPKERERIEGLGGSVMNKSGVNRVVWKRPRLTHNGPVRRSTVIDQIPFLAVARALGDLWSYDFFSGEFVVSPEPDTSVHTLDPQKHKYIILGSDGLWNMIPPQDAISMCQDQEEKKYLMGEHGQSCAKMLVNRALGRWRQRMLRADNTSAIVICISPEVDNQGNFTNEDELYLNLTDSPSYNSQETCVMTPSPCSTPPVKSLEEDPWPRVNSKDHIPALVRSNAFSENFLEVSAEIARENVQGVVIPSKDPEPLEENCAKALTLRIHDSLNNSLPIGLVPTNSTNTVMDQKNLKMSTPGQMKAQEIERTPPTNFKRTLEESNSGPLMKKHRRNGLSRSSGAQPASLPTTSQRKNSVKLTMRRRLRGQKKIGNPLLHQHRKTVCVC
Outline: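 10 nM WIP1 + cpd, 1 h RT; + 2 uM VEPPL-pS-QETFS, 5 min RT; stop 0.5% formic acid; labelled product standard 1 uM; RapidFire MS. Buffer 50 mM Tris pH 7.5, 30 mM MgCl2, 1 mM TCEP.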

[10] = target: Protein phosphatase 1D (Homo sapiens) (UniProt O15297); test: Rhodamine-PBP qHTS Assay for Modulators of WT P53-Induced Phosphatase 1 (WIP1) (AID 1347425)
Outline: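 5 nM WIP1 + 10 uM Rh-PBP, 50 mM Tris pH 7.5, 30 mM MgCl2, 1 mM TCEP, 0.1 mM EGTA, BSA; cpds pinned, 1 hr RT; + 10 uM phosphopeptide; fluorescence 1-min reads x 11 min; delta = f1 - f0.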

[11] = system: Zika virus NS2B-NS3 protease (unlinked complex); test: Primary screen GU Rhodamine qHTS for Zika virus inhibitors: Unlinked NS2B-NS3 protease assay (AID 1347159); also: nearly all actives have a fitted effect of over 60% in size
Outline: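 A qHTS format was used, with compound concentrations ranging up to 114 microM. Each compound was preincubated with 25 nM NS2B-NS3 protease, and the substrate was then added at 1.5 microM. Curves were fitted with a 4-parameter Hill model.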

[12] = qHTS to identify inhibitors of the type 1 interferon - major histocompatibility complex class I in skeletal muscle: primary screen against the NCATS Mechanism Interrogation Plate v5.0 (MIPE) Libary (AID 1347411); also: nearly all actives have a fitted effect of over 65% in size
Outline: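 Immortalized human C25cl48 myoblasts with HiBit knocked into endogenous HLA-B*08:01 were stimulated with 4.0 ng/ml IFN-beta and exposed to compounds (11-point 1:3 titration, top 46 uM final) for 24 hrs at 37 C; HiBiT lytic luminescence measured.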

[13] = target: Calcium and integrin-binding protein 1 (Homo sapiens) (UniProt Q99828); test: Validation qHTS for Identification of Calcium Integrin Binding protein 1 (CIB1) Competitor (AID 1508618)
Outline: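 Displacement of FITC-alphaIIb peptide (100 nM) from CIB1-GST (1 uM) is monitored by polarization in quantitative HTS format; buffer carries 5 mM CaCl2 and 125 mM NaCl at pH 7.4, incubations are at room temperature.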

Measured: Potency

O=C1NC(c2cccc([N+](=O)[O-])c2)=CCN1c1ccccc1O
inactive: [1] | [2] | [3] | [4] | [5] | [6] | [7]

O=C(CCCCCCCCC#CI)Oc1ccccc1
inactive: [1] | [8] | [9] | [10] | [5] | [6]

CC(=O)O[C@@H]1C(=O)O[C@@H]2[C@H]1OC(=O)[C@@H]2OC(C)=O
inactive: [1] | [8] | [9] | [10] | [5] | [6]

CCC(C(=O)NC(=O)NC(C)=O)c1ccccc1 (stereo not given)
inactive: [1] | [8] | [9] | [10] | [5] | [6]

Nc1c(NC/C=C\COc2cc(CN3CCCCC3)ccn2)c(=O)c1=O
inactive: [11] | [1] | [8] | [9] | [10] | [5] | [6]

CC1c2ccccc2CN1NC(=O)c1ccc(Cl)c(S(N)(=O)=O)c1 (stereo not given)
inactive: [1] | [8] | [12] | [9] | [10] | [5] | [6]

CCOC(=O)c1ccc(NC(=O)CN2CCCCC2)cc1
inactive: [1] | [8] | [9] | [10] | [5] | [6]

C=CCOc1cc(Cl)ccc1C(=O)NCCN(CC)CC
inactive: [1] | [8] | [9] | [10] | [5] | [6]

CN(C)c1cc2c(Nc3ccc4c(cnn4Cc4ccccc4)c3)ncnc2cn1
inactive: [1] | [2] | [3] | [4] | [5] | [13]

COc1ccccc1N1CCN(CCN2C(=O)CC3(CCCC3)CC2=O)CC1
inactive: [1] | [2] | [3] | [4] | [5] | [13] | [6]

CC[N+]1(CC)CCC(=C(c2ccccc2)c2ccccc2)C1C (stereo not given)
inactive: [1] | [8] | [9] | [5] | [6]

O=C(O)CNC(=O)CNC(=O)CNC(=O)CSC(=O)c1ccccc1
inactive: [1] | [8] | [9] | [10] | [5] | [6]
